PPARg SRC3 recr: PPARgamma agonists recruiting SRC-3 coactivator, primary screen, biochemical. activation, % at 8 µM. AID 731, 2007. Peroxisome proliferator-activated receptor gamma (Homo sapiens), P37231. biochemical PPARgamma/SRC-3 coactivator recruitment assay. 0.26% of 200,000 active; in the data active = activation above about 23%;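 note: 0% = DMSO and 100% = reference agonist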
Target sequence (P37231 whole entry, looked up): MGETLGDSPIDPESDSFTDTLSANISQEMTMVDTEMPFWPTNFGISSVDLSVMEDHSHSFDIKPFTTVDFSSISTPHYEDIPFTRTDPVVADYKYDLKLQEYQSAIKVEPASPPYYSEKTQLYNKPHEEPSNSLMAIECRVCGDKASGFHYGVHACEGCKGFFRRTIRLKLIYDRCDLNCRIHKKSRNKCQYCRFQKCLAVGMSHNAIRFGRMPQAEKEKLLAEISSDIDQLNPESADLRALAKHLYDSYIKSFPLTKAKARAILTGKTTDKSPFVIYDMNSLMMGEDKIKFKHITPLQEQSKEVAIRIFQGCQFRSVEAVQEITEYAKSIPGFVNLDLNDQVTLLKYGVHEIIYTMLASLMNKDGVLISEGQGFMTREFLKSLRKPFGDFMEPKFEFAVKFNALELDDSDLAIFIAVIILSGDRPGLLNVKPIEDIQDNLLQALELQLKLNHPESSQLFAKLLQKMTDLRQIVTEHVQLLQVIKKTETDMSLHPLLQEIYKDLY
PPARg SRC-2 ag: agonists of PPARg-SRC-2 recruitment, primary screen, biochemical, HTS; Peroxisome proliferator-activated receptor gamma (Homo sapiens), P37231; PPARgamma LBD-SRC-2 recruitment; activation, % at 8 µM; 0.34% of 200,000 active; in the data active = activation above about 22%;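 note: 0% = vehicle and 100% = reference agonist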
TR-FRET SRC-2 ct: TR-FRET signal artefacts, primary screen, artefact control for PPARgamma SRC-2 agonist project, biochemical. TR-FRET artefact counter-screen; hits give high values. TR-FRET ratio at 8 µM. 0.4% of 200,000 active
PPARg SRC1 recr: PPARgamma agonists recruiting SRC-1 coactivator, primary screen, biochemical. activation, % at 8 µM. AID 631, 2007. 0.41% of 200,000 active. Peroxisome proliferator-activated receptor gamma (Homo sapiens), P37231. PPARgamma-SRC-1 coactivator recruitment biochemical assay; in the data active = activation above about 19%;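 note: 0% = DMSO and 100% = reference agonist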
SRC3 TRFRET art: TR-FRET detection interference compounds, artefact control for PPARgamma SRC-3 recruitment agonists, biochemical, TR-FRET ratio; TR-FRET artefact counter-screen, PPARgamma/SRC-3 format; hits give high values; AID 1048, 2008; 0.39% of 99,000 active; TR-FRET ratio at 8 µM
SRC1 TRFRET art: TR-FRET detection interference compounds, primary screen, artefact control for PPARgamma SRC-1 recruitment agonists, biochemical, TR-FRET emission ratio. TR-FRET detection artefact counter-screen; hits give high values. TR-FRET ratio at 8 µM. 0.34% of 99,000 active; in the data active = TR-FRET ratio above about 2300
The depositor's hits bear a star. Compounds with a hit are over-represented: about 0.9% of the library has one in this group of screens. Cut-off read from the data, not from the text of the source, unless noted: active = TR-FRET ratio above about 2000; inactive = the rest.

`COc1ccc(OC)c(C(=O)COC(=O)c2cc(C)oc2C)c1` gave PPARg SRC3 recr -3.5, PPARg SRC-2 ag -2.1, TR-FRET SRC-2 ct 1514 and PPARg SRC1 recr 1.6.
Screening Cn1cc(Cl)c(-c2n[nH]c(=S)n2-c2ccc(F)cc2)n1 returned PPARg SRC3 recr 9.7, PPARg SRC-2 ag 21.0, TR-FRET SRC-2 ct 1896, PPARg SRC1 recr 17.3, SRC3 TRFRET art 1845 and SRC1 TRFRET art 2344*.
`CCOC(=O)c1c(NC(=O)C(C)Sc2cn(C)c3ccccc23)sc2c1CCC2` (stereo not given) gave PPARg SRC3 recr 5.3, PPARg SRC-2 ag 24.3*, TR-FRET SRC-2 ct 1483, PPARg SRC1 recr 9.6, SRC3 TRFRET art 1894 and SRC1 TRFRET art 1794.
Screening Cc1cc(SCC(=O)Nc2cccc(S(=O)(=O)N3CCOCC3)c2)nc2ccccc12 returned PPARg SRC3 recr 2.8, PPARg SRC-2 ag -3.9, TR-FRET SRC-2 ct 1663, PPARg SRC1 recr 0.8, SRC3 TRFRET art 2197* and SRC1 TRFRET art 2263.
O=C(CSc1nc2ccccc2c(=O)n1-c1ccc(F)c(Cl)c1)Nc1cccc(S(=O)(=O)N2CCOCC2)c1 was read as PPARg SRC3 recr 4.6, PPARg SRC-2 ag 7.5, TR-FRET SRC-2 ct 1756, PPARg SRC1 recr -3.0, SRC3 TRFRET art 1729 and SRC1 TRFRET art 2035.
`CC(C)n1c(SCC(=O)NCc2ccco2)nc2c1c(=O)n(C)c(=O)n2C` gave PPARg SRC3 recr -1.1, PPARg SRC-2 ag 2.7, TR-FRET SRC-2 ct 1612 and PPARg SRC1 recr 20.3*.
`O=C(c1cc2sccc2n1Cc1ccc(F)cc1)N1CCN(c2nc3ccccc3s2)CC1` gave PPARg SRC3 recr -3.4, PPARg SRC-2 ag 7.5, TR-FRET SRC-2 ct 2655* and PPARg SRC1 recr 7.8.
`N#Cc1cnn(-c2nc(SCc3ccccc3)nc3sc4c(c23)CCCC4)c1N` gave PPARg SRC3 recr 6.7, PPARg SRC-2 ag 5.3, TR-FRET SRC-2 ct 2441* and PPARg SRC1 recr 8.6.
Screening CCCCc1ccc(/C=C(\C#N)C(N)=S)s1 returned PPARg SRC3 recr -0.8, PPARg SRC-2 ag 0.0, TR-FRET SRC-2 ct 1625, PPARg SRC1 recr 4.4, SRC3 TRFRET art 1538 and SRC1 TRFRET art 1995.
Screening COc1ccc(-c2csc3nc(C)nc(N4CCN(c5ccc(C(C)=O)cc5)CC4)c23)cc1OC returned PPARg SRC3 recr 0.5, PPARg SRC-2 ag -0.5, TR-FRET SRC-2 ct 1584, PPARg SRC1 recr 1.9, SRC3 TRFRET art 2053* and SRC1 TRFRET art 1874.
`Cc1ccc(CN2CCN(Cc3ccc(OC(C)C)cc3)CC2CCO)o1` (stereo not given) gave PPARg SRC3 recr -1.9, PPARg SRC-2 ag -4.1, TR-FRET SRC-2 ct 1596, PPARg SRC1 recr 2.1, SRC3 TRFRET art 1418 and SRC1 TRFRET art 1584.
COc1ccccc1C(=O)NCC(=O)OCC(=O)c1ccc2c(c1)-c1ccccc1C2 was read as PPARg SRC3 recr 8.4, PPARg SRC-2 ag 16.2, TR-FRET SRC-2 ct 1874, PPARg SRC1 recr 3.7, SRC3 TRFRET art 2088* and SRC1 TRFRET art 1947.
COc1ccc(C2C(C(C)=O)=C(O)C(=O)N2c2nc3ccccc3s2)cc1OC (stereo not given) was read as PPARg SRC3 recr 9.1, PPARg SRC-2 ag 16.0, TR-FRET SRC-2 ct 1810, PPARg SRC1 recr 4.8, SRC3 TRFRET art 2067* and SRC1 TRFRET art 1870.
For Cc1ccc(S(=O)(=O)N2CCOCC2)cc1NC(=O)CSc1nnc2cc(C)c3ccccc3n12 the results were PPARg SRC3 recr 3.1, PPARg SRC-2 ag 8.1, TR-FRET SRC-2 ct 1791, PPARg SRC1 recr 4.8, SRC3 TRFRET art 1734 and SRC1 TRFRET art 2009.
`O=c1c2cnn(-c3ccccc3)c2nc(-c2cccs2)n1-c1ccc(Cl)cc1` gave PPARg SRC3 recr -9.8, PPARg SRC-2 ag -5.5, TR-FRET SRC-2 ct 1373 and PPARg SRC1 recr 5.4.
For O=C(OCC(=O)N1CCc2ccccc2C1)c1cccc([N+](=O)[O-])c1 the results were PPARg SRC3 recr 3.8, PPARg SRC-2 ag 8.4, TR-FRET SRC-2 ct 1640, PPARg SRC1 recr 4.4, SRC3 TRFRET art 1597 and SRC1 TRFRET art 2033.
`C=CCN(CC=C)Cc1c(O)ccc2c1oc(=O)c1ccccc12` gave PPARg SRC3 recr 20.3, PPARg SRC-2 ag 20.3, TR-FRET SRC-2 ct 1879 and PPARg SRC1 recr 20.7*.
Cc1ccccc1C(=O)N1CCc2cc(-c3nc(NC(=O)Cc4ccc5c(c4)OCO5)sc3C)ccc21 was read as PPARg SRC3 recr 9.1, PPARg SRC-2 ag 2.3, TR-FRET SRC-2 ct 2157*, PPARg SRC1 recr 9.3, SRC3 TRFRET art 2401* and SRC1 TRFRET art 2310.
For CCC(CC)NC(=O)c1cccc(Oc2ccccc2)c1 the results were PPARg SRC3 recr 1.8, PPARg SRC-2 ag -3.0, TR-FRET SRC-2 ct 1433, PPARg SRC1 recr 4.0, SRC3 TRFRET art 1405 and SRC1 TRFRET art 1816.
`N#C/C(=C\c1ccc(N2CCOCC2)c([N+](=O)[O-])c1)c1nc2ccccc2[nH]1` gave PPARg SRC3 recr 0.2, PPARg SRC-2 ag -0.6, TR-FRET SRC-2 ct 1476, PPARg SRC1 recr -5.3, SRC3 TRFRET art 1599 and SRC1 TRFRET art 1558.
`COc1ccc(OCC(=O)NNC(=O)CCc2ccccc2)cc1` gave PPARg SRC3 recr -2.6, PPARg SRC-2 ag -1.9, TR-FRET SRC-2 ct 1544, PPARg SRC1 recr -11.2, SRC3 TRFRET art 1553 and SRC1 TRFRET art 1505.
`CCc1ccc(N(C(=O)c2csnn2)C(C(=O)NC(C)(C)C)c2cccnc2)cc1` (stereo not given) gave PPARg SRC3 recr -2.0, PPARg SRC-2 ag 22.9*, TR-FRET SRC-2 ct 2266*, PPARg SRC1 recr 0.1, SRC3 TRFRET art 1691 and SRC1 TRFRET art 1763.
Screening CSc1ccc(C(=O)C2CCCN(C(=O)c3csc(C(C)=O)c3)C2)cc1 (stereo not given) returned PPARg SRC3 recr -5.0, PPARg SRC-2 ag 5.4, TR-FRET SRC-2 ct 1596, PPARg SRC1 recr -5.5, SRC3 TRFRET art 1355 and SRC1 TRFRET art 1442.
Screening CC(C)c1ccccc1-n1c(SCC(=O)c2ccc3c(c2)NC(=O)CO3)nc2ccccc2c1=O returned PPARg SRC3 recr 10.9, PPARg SRC-2 ag -1.0, TR-FRET SRC-2 ct 2160*, PPARg SRC1 recr 0.0, SRC3 TRFRET art 2760* and SRC1 TRFRET art 2916*.
CN(CC1CCOCC1)C(=O)CC1C(=O)NCCN1CC1CCCCC1 (stereo not given) was read as PPARg SRC3 recr -1.7, PPARg SRC-2 ag -5.4, TR-FRET SRC-2 ct 1694, PPARg SRC1 recr 5.5, SRC3 TRFRET art 1601 and SRC1 TRFRET art 1952.
Cc1ccc(N2C(=O)C3CCC(c4ccccc4)CC3C2=O)cc1 (stereo not given) was read as PPARg SRC3 recr 0.4, PPARg SRC-2 ag -3.0, TR-FRET SRC-2 ct 1420, PPARg SRC1 recr 37.0*, SRC3 TRFRET art 1599 and SRC1 TRFRET art 2647*.
Screening O=C(O)CCc1nn2c3ccccc3n(CC(=O)c3cccs3)c2nc1=O returned PPARg SRC3 recr 7.7, PPARg SRC-2 ag 5.9, TR-FRET SRC-2 ct 1550, PPARg SRC1 recr 6.8, SRC3 TRFRET art 1699 and SRC1 TRFRET art 1886.
`Cc1c(N=Nc2ccc(O)cc2)c(=O)n(-c2ccccc2)n1C` gave PPARg SRC3 recr 3.2, PPARg SRC-2 ag 3.1, TR-FRET SRC-2 ct 1632, PPARg SRC1 recr 12.5, SRC3 TRFRET art 2164* and SRC1 TRFRET art 2013.
Screening CSc1ccc(C(=O)C2CCCN(C(=O)c3cc4cc(F)ccc4[nH]3)C2)cc1 (stereo not given) returned PPARg SRC3 recr 2.2, PPARg SRC-2 ag 8.8, TR-FRET SRC-2 ct 2021*, PPARg SRC1 recr 9.3, SRC3 TRFRET art 2454* and SRC1 TRFRET art 2545*.
